# Reference: the supplement of paper PMC4206461
# Tested on: Pseudomonas aeruginosa PA14 dppBCDF deletion mutant
# Assay: respiration area under curve with compound as sole nitrogen source, 24 h (OmniLog AUC (arbitrary units)); higher = more respiration / better utilisation as nitrogen source, active = 2000 or more
# Conditions: plate: PM8
# Protocol: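 Biolog Phenotype MicroArray plates PM6-PM8: each di/tripeptide is the sole nitrogen source. Tetrazolium reduction was read in the OmniLog every 15 min for 24 h at 37°C and summarised as area under the respiration curve (arbitrary units). Values below 2000 count as no respiration. Strain is the dipeptide ABC transporter deletion mutant.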
row,SMILES,respiration area under curve
1,N[C@@H](Cc1ccc(O)cc1)C(=O)NCC(=O)NCC(=O)O,4900 (active)
